Screening results from PubChem BioAssay.
Akt phos inh: blocks phosphorylation of Akt. Neuro2A IGF-stimulated pAkt S473 HTRF, 20 min; hits give low values. activity change, % for hits at 50 µM. 0.32% of 360,000 active; in the data active = activity change below about -80%; inconclusive = mostly about -51% to -80%
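Neuro2A cells in DMEM with 0.5% FBS, overnight at 37 deg C, given compound at single 50 µM final, then IGF (6 nM final) for 20 min at 37 deg C. Lysed; phospho-Akt Ser473 by HTRF after 24 h, 665/615 ratio.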
D3 antag: D3 dopamine receptor (human) antagonism | P35462 | D3R cells, DiscoveRx beta-arrestin luminescence, antagonist mode; hits give low values | max response, negative = inhibition, % | 2.5% of 360,000 active | AID 652054; in the data active = max response below about -50%; inconclusive = no clear call, values can overlap the other calls
Target sequence (P35462 whole entry, looked up): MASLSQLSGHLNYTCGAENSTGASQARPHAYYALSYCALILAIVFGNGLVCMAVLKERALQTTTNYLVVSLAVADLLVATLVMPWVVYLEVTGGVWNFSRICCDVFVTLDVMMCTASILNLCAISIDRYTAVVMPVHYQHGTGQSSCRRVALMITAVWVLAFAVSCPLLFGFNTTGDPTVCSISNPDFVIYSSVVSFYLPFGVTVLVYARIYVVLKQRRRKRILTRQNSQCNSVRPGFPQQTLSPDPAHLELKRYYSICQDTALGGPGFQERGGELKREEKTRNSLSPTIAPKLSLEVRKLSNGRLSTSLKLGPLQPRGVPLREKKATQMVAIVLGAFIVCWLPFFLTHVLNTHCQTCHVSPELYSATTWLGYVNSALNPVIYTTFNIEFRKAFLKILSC
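Cells expressing the human receptor were seeded at 1500 cells/well, incubated overnight at 37 degrees C in 5% CO2, then exposed to library compounds with dopamine controls for 90 minutes at 37 degrees C before luminescent detection.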
RGS4 inh: blocks human RGS4-accelerated GTP hydrolysis. Potency, µM (top dose mostly 114 µM), usual class: inhibitors. AID 504845. P49798. Transcreener GDP fluorescence polarization, RGS4-accelerated GTP hydrolysis. 0.039% of 390,000 active; active = well fitted inhibition curve with a large enough effect; inconclusive = small, poorly fitted or top-dose-only effect; inactive = no such curve, though single readings can be large or run the other way; also: nearly all actives have a fitted effect of over 75% in size
Target sequence (P49798 whole entry, looked up): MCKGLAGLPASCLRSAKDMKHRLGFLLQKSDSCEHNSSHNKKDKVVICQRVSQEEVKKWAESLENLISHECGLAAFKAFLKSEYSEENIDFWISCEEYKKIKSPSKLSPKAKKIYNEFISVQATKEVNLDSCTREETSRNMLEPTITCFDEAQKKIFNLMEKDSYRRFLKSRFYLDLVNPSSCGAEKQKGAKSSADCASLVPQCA
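MLSMR compounds (23 nl, pin-transferred) preincubated 10 min at room temperature with a 500nM (2x) first reagent, then RGS4 at 900nM (2x) plus Transcreener GDP mix added; fluorescence polarization (620/688 nm) read before and after 90 min at 30 °C.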
LDHA inh: LDHA (human) enzyme inhibition | purified LDHA, NADH/diaphorase-resazurin fluorescence; hits give low values | 0.15% of 480,000 active | activity change, % (values are at about 110 or 230 µM) | P00338 | AID 1347041; in the data active = activity change below about -30%; inconclusive = mostly about -25% to -30%
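Human LDH5 at 2 nM final in Tris HCl pH 7.4 with 0.06 mM NADH and 0.2 mM pyruvate, reacted 5 minutes at room temperature. Remaining NADH coupled via diaphorase/resazurin; resorufin fluorescence read at 0 and 20 minutes, normalized to enzyme-free and DMSO wells.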
PI4K2A inh: blocks human PI4K2A kinase activity; Q9BTU6; purified PI4K2A, ADP-Glo luminescence, 1 h; hits give low values; activity change, negative = inhibition, % at 76.9 µM; 0.13% of 420,000 active; AID 1346378; in the data active = activity change below about -50%; inconclusive = mostly about -30% to -49%
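PI4K2A activity was measured by ADP-Glo luminescence: enzyme (4 ug/mL stock) and phosphatidylinositol (1.2 mM stock) in Tris pH 7.5/MgCl2/EGTA/Triton X-100 buffer were reacted with ATP (300 microM stock) for one hour at ambient temperature.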
DRD3 agonist: agonists of human D3 dopamine receptor | D3R DiscoveRx beta-arrestin cells, luminescence, 90 min | max activation, % | 0.58% of 410,000 active; in the data active = max activation above about 30%
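Agonist mode: compounds and dopamine controls were applied to plated cells for 90 min at 37 degrees C after an overnight attachment at 1500 cells/well. Luminescent read-out followed 30 - 60 minutes at room temperature with DiscoveRx detection reagent.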
Hits are given with their value; n = inactive; u = inconclusive; x = no result shown; ! = not confirmed by another sample. Sampled rows, rich in hits. Any-hit rate of the full collection: about 2.8%.

SMILES	Akt phos inh	D3 antag	RGS4 inh	LDHA inh	PI4K2A inh	DRD3 agonist
COc1ccc(-c2c(C)c3ccc(OC(=O)N(C)C)cc3oc2=O)cc1	x	x	x	n	x	x
CN1c2ccc([N+](=O)[O-])cc2CC2(C(=O)NC(=O)N(c3ccc(Br)cc3)C2=O)C1c1ccccc1 (centres undefined)	n	-51	n	n	n	n
Cc1ccc(CN2Cc3ccc(Br)cc3-n3nncc3C2)cc1	n	-55	x	n	n	n
CCOC(=O)c1cccc(C2=C(CNC(=O)c3nccs3)[C@H]3CC[C@@H](C2)N3Cc2ccccc2)c1	n	-57	x	n	n	n
CC(C)=CCN1CC[C@@]2(C)c3cc(O)ccc3C[C@@H]1C2C (some centres undefined)	n	-58	n	n	n	n
O=C(c1ccccc1)C(CN1CCCC1)c1ccccc1 (centres undefined)	n	-56	u	n	n	n
CCC1(c2ccccc2)C(=O)NC(=O)NC1=O	n	-116	n	n	n	n
O=c1c2ccccc2[se]n1-c1ccccc1	n	n	0.67µM	-108	n	n
Cc1nc2c(=O)n(C)c(=O)nc-2n(C)n1	n	-98	u	n	-55	n
Cc1nn(C)c(C)c1C1SCC(=O)Nc2c1cnn2-c1ccccc1 (centres undefined)	x	x	x	n	x	x
CCN1CCN(c2cn[nH]c(=O)c2Cl)CC1	n	-75	n	n	n	n
Clc1ccc2c(c1)C(OC1CN3CCC1CC3)c1ccccc1CS2 (centres undefined)	n	n	n	n	n	n
O=C(N/N=C/c1c(O)n(CCC2=CCCCC2)c(=S)[nH]c1=O)c1ccccc1	n	u	n	n	n	n
CC(C)N1C(=O)CC2(CC[N+](C)(CCOC(=O)C(O)(c3ccccc3)c3ccccc3)CC2)C1=O (centres undefined)	n	n	n	-34	n	n
Cc1nn(-c2ncnc3nc[nH]c23)c2c1C(c1ccc(Cl)cc1Cl)SCC(=O)N2 (centres undefined)	x	x	x	n	x	x
CCOC(=O)C1(c2ccccc2)CCN(CCC(C#N)(c2ccccc2)c2ccccc2)CC1	n	-72	n	n	n	n
CCOC(=O)C1=C(C)OC(N)=C(C(=O)OC(C)C)C12C(=O)Nc1ccc(Br)cc12 (centres undefined)	x	x	x	n	x	x
Cc1nc(N2CCNCC2)c(C#N)c2c1CCCC2	x	x	x	n	x	x
O=C(N/N=C/c1c(O)n(CCC2=CCCCC2)c(=O)[nH]c1=O)c1ccccc1	n	-68	n	n	n	n
Cc1cc(C)nc(SC(Cl)(Cl)Cl)n1	x	x	x	n	x	x
COC(CN)c1ccccc1 (centres undefined)	x	x	x	n	x	x
O=c1oc(Cl)c(Cl)c2ccccc12	n	-74	11µM!	n	n	n
COc1ccc(-c2c(C)c3cc(OC(=O)N(C)C)ccc3oc2=O)cc1	x	x	x	-33	x	x
Cc1nonc1OCCNCCNc1ccc([N+](=O)[O-])c2cccnc12	n	-63	n	n	n	n
COc1ccc(-n2c(/C=C/c3ccco3)nc3ccccc3c2=O)cc1	x	x	x	n	x	x
SMILES	Akt phos inh	D3 antag	RGS4 inh	LDHA inh	PI4K2A inh	DRD3 agonist
O=C(OC1CCOC1=O)c1cccs1 (centres undefined)	x	x	x	n	x	x
Cn1c(O)c(C=NCCCN2CCCC2=O)c(=O)n(C)c1=O	x	-65	n	n	n	n
Cc1ccc(CNCCc2c[nH]c3ccccc23)cc1	x	x	x	n	x	x
CC(Cl)C(=O)NC1CCCCC1 (centres undefined)	x	x	x	n	x	x
c1ccc2[nH]c(CCNC3CCCCC3)nc2c1	n	-53	n	n	n	n
O=C1NC(=O)C(=Cc2cccc(OCCOc3ccccc3)c2)C(=O)N1	n	n	u	-31	n	n
Cc1[nH]nc2c1C(c1ccc3c(c1)OCO3)SCC(=O)N2 (centres undefined)	x	x	x	n	x	x
CCOC(=O)C1(c2ccccc2)CCN(CCC(=O)Nc2ccc(OC)cc2)CC1	n	n	x	n	n	n
COc1ccc2c(c[n+](C)c3c4cc5c(cc4ccc23)OCO5)c1OC	x	x	6.7µM	x	n	x
CCOC(=O)C1(CCOc2ccccc2)CCN(Cc2ccccc2OC)CC1	n	u	n	n	n	n
CCCCCCCCn1sccc1=O	n	-81	n	n	n	n
Nc1ccccc1N=Cc1c(O)n(CCC2=CCCCC2)c(=O)[nH]c1=O	-115%	-87	n	n	n	n
CCOC(=O)C1(c2ccccc2)CCN(CCC(=O)Nc2ccc(C(=O)OC)cc2)CC1	n	-51	n	n	n	n
O=C(CCCN1CCC2(CC1)C(=O)N(Cc1cccc(F)c1)CN2c1ccccc1)c1ccc(F)cc1	x	x	n	x	x	x
CN1C[C@H](CO)C[C@@H]2c3cccc4[nH]cc(c34)C[C@H]21	n	-56	n	n	n	30
CCN(CCCl)c1cc(CN(C)C)cc(NC(=O)c2ccc(C(=O)Nc3cc(CN(C)C)cc(N(CC)CCCl)c3)cc2)c1	n	-84	n	n	n	n
C[n+]1c(-c2ccccc2)cc(CCCCc2cc(-c3ccccc3)[n+](C)c(-c3ccccc3)c2)cc1-c1ccccc1	n	-73	n	n	n	n
CCOC(=O)[C@]1(C#N)[C@@H]2C=CC(C(C)=O)=CN2[C@@H](C(N)=O)[C@@H]1c1ccsc1	-106%	u	n	n	n	n
O=C(NCCN1CCC2(CC1)C(=O)NCN2c1cccc(F)c1)c1ccc2ccccc2c1	n	-89	x	n	n	n
Clc1ccc(OCC#CCN2CCCCCC2)cc1	n	-91	n	n	n	n
[Hg+][c]1ccccc1	x	x	x	-62	x	x
CC1OC(OC2C(O)CC(OC3C(O)CC(OC4CCC5(C)C(CC[C@@H]6[C@@H]5CCC5(C)C(C7=CC(=O)OC7)C(O)CC65O)C4)OC3C)OC2C)CC(O)C1O (some centres undefined)	x	x	x	n	x	x
Cc1c(CC(=O)N2CCN(CCc3ccccn3)CC2)c(=O)oc2cc(O)ccc12	x	x	x	n	x	x
Cc1n[nH]c(C)c1[Se]c1c(C)n[nH]c1C	x	x	x	n	x	x
CC(C)Cn1nc(C(=O)NCC2(N3CCOCC3)CCCCC2)c2ccccc2c1=O	x	x	x	n	x	x
O=C(NC(O)C(Cl)(Cl)Cl)NC(O)C(Cl)(Cl)Cl (centres undefined)	x	x	x	n	n	77
CCOC(=O)C1(c2ccccc2)CCN(CC(=O)Nc2ccc(C)cc2)CC1	n	-56	n	n	n	n
CN(C)CCSC1c2ccccc2CSc2ccccc21 (centres undefined)	n	-102	n	n	n	n
